PubChem BioAssay
Several values for one entry are separate records, joined by “and”; a condition that tells them apart may be missing. Identical values can stand only once. Inconclusive results are not listed. For some of these results: Measured potencies and affinities stand elsewhere. Activity calls are given as the source filed them. Unless noted, the rule behind the calls is not given here.

Assays:
[1] = polyglutamine-triggered caspase-3 activation inhibitors, cell-based (AID 1583); conditions: polyglutamine-induced caspase-3 activation, cell assay; stronger effect = higher value;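 tested at 10 µM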
[2] = suppressors of polyQ aggregation in yeast, 75Q-TubU reporter (AID 1593); conditions: Yeast 75Q polyglutamine aggregation reporter
[3] = rescue of polyQ-huntingtin neuronal dysfunction in worms, whole organism, C. elegans mechanosensory neurons, N-terminal huntingtin (AID 1599); conditions: touch response, stronger effect = higher value
[4] = inhibitors of mitochondrial cytochrome c release, biochemical, purified mitochondria (AID 1603); conditions: stronger effect = lower value;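 note: mouse liver mitochondria challenged with calcium chloride; signal normalized to the plate average as 100%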
[5] = inhibitors of polyQ protein aggregation (AID 1604); conditions: polyglutamine-induced protein aggregation inhibition assay; stronger effect = higher value; tested at 2.5 µM
[6] = enhancers of glutamate uptake in motor neurons, MN-1 cell line (AID 1612); conditions: MN-1 motor neuron cells, stronger effect = higher value;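 note: tested at 1 µM final; 0% = mean of DMSO vehicle wells on each plate; positive means more glutamate uptake than control and negative means less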
[7] = suppressors of polyglutamine aggregation in yeast, 75Q-TubH (AID 1616); conditions: S. cerevisiae 75Q-TubH polyglutamine aggregation suppression; stronger effect = higher value
[8] = circadian clock period modulators, cell-based, LOPAC library, luminescence reporter (AID 2774); conditions: circadian reporter cells, at 7 µM, actives lie on both sides;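 note: values are relative to mean of DMSO wells on each plate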
[9] = liver-stage malaria parasite growth inhibition, primary screen, cell-based, HepG2, luciferase luminescence, HepG2 viability (AID 624349; in the data active = parasite load remaining mostly below about 12%, no sharp cut-off; inactive = mostly above about 10%;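 note: 100% = mean of DMSO negative control wells on the same plate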); conditions: P. berghei liver stage in HepG2, luciferase luminescence, concentration not given here; parasite load remaining: stronger effect = lower value; viability: measured here: HepG2 viability without parasites
[10] = system: Hepatitis C virus NS3 helicase; test: HCV NS3 helicase inhibitors, primary screen, biochemical, fluorescence polarization, LOPAC1280 library (AID 687035; in the data active = inhibition above about 37%); conditions: Purified HCV NS3 helicase, Cy5-dT15 ssDNA binding fluorescence polarization; stronger effect = higher value; concentration not given here
[11] = Cy5 fluorescence quenching or enhancement artefacts, artefact control for HCV NS3 helicase inhibitor project, biochemical, LOPAC1280 (AID 687037); conditions: Cy5-DNA-NS3h complex fluorescence interference counterscreen
[12] = differential killing of epithelial or mesenchymal cells, primary screen, imaging, PC-3E GFP, TEM4-18 mCherry, co-culture (AID 1345086;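 active = compounds killing one labelled cell type while sparing the other, by normalised counts and ratio limits, not self-fluorescent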;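 note: cells exposed to compound for 72 h before imaging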;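 for red/green cell ratio (normalised): normalised mesenchymal count divided by normalised epithelial count so high means epithelial killing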); conditions: imaging cell counts, at 1 µM
[13] = system: Aerobactin synthetase IucA (Klebsiella pneumoniae); test: IucA aerobactin synthetase inhibitors, biochemical, Tocris library, absorbance (AID 1345561); conditions: purified IucA enzyme assay, absorbance (OD) read-out; stronger effect = lower value;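 tested at 8 µM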;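 note: 100% = enzyme without compound and 0% = no enzyme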
[14] = growth inhibition of DIPG glioma cells, dose response, cell-based, SU-DIPG-XVII, MIPE5.0, CellTiter-Glo, qHTS (AID 1347060; cut-off not given, nearly all actives have AC50 up to about 26 µM;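 note: cells exposed to compound for 48 hours before viability readout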); conditions: SU-DIPG-XVII viability, CellTiter-Glo ATP luminescence
[15] = growth inhibition of DIPG glioma cells, dose response, cell-based, SU-DIPG-XIII, MIPE4.0, CellTiter-Glo, qHTS (AID 1347061; cut-off not given, nearly all actives have AC50 up to about 37 µM;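 note: cells exposed to compound for 48 hours before readout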); conditions: SU-DIPG-XIII viability, CellTiter-Glo ATP luminescence
[16] = growth inhibition of DIPG glioma cells, dose response, cell-based, JHH-DIPG-1, MIPE4.0, CellTiter-Glo, qHTS (AID 1347062; cut-off not given, nearly all actives have AC50 up to about 27 µM); conditions: JHH-DIPG-1 viability, CellTiter-Glo ATP luminescence
[17] = growth inhibition of DIPG glioma cells, dose response, cell-based, SU-DIPG-IV, MIPE4.0, CellTiter-Glo, qHTS (AID 1347063; cut-off not given, nearly all actives have AC50 up to about 30 µM;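 note: compound exposure lasted 48 hours before the viability readout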); conditions: SU-DIPG-IV viability, CellTiter-Glo ATP luminescence
[18] = growth inhibition of DIPG glioma cells, dose response, cell-based, SU-DIPG-XIII, MIPE5.0, CellTiter-Glo, qHTS (AID 1347064; cut-off not given, nearly all actives have AC50 up to about 23 µM); conditions: SU-DIPG-XIII viability, CellTiter-Glo ATP luminescence
[19] = viability loss in pontine glioma line – cell-based, SU-DIPG-XXV, MIPE5.0, CellTiter-Glo, qHTS, dose response (AID 1347065; cut-off not given, nearly all actives have AC50 up to about 26 µM;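 note: cells exposed to compound for 48 hours before ATP readout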); conditions: CellTiter-Glo ATP luminescence
[20] = SU-DIPG-VI glioma cell viability, MIPE4.0 library, CellTiter-Glo luminescence, qHTS (AID 1347066; cut-off not given, nearly all actives have AC50 up to about 30 µM;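 note: cells exposed to compound for 48 hours before readout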); conditions: CellTiter-Glo ATP luminescence
[21] = sensitizers of A549 cells to miR-34 induction, primary screen, imaging, A549 dox-inducible miR-34, nuclei and caspase counts (AID 1347080;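 active = compounds whose cell count with miR-34 switched on is under 0.7 times the count with it off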); conditions: A549 miR-34 inducible, Hoechst nuclei count, 48 h
[22] = modifiers of HSF1 nuclear foci, imaging, Selleck Cancer Library (AID 1347162; in the data active = plate-normalised HSF1 focus index below about 0.46); conditions: human cells, at 10 µM; SSMD: measured here: HSF1 foci SSMD mean; cell count: measured here: cell number; plate-normalised HSF1 focus index: stronger effect = lower value
[23] = viability rescue of complex I mutant cybrids, primary screen, cell-based, galactose medium, ATP luminescence (AID 1645843;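 active = z-score of at least 1.8 in each of two replicates, scored against plate mean and spread of sample wells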;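 note: positive z means more ATP and so rescue of galactose-driven cybrid death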); conditions: complex I mutant cybrid cells, 72 h, stronger effect = higher value

For `CC(=O)O[C@H]1C(=O)[C@@]2(C)C([C@H](OC(=O)c3ccccc3)[C@]3(O)C[C@H](OC(=O)[C@H](O)[C@@H](NC(=O)c4ccccc4)c4ccccc4)C(C)=C1C3(C)C)[C@]1(OC(C)=O)CO[C@@H]1C[C@@H]2O` (stereo partly specified), the inhibition [1] was 28.3%, the score [2] was 1.98 and the rescue above control [3] was 5.24. It also gave a cytochrome c release ratio [4] of 1.41, an inhibition of aggregation [5] of 69% and a glutamate uptake change [6] of -2.18%. For the same molecule, the aggregation suppression score [7] was 1.25, the period change [8] was 0.575 h (inactive) and the parasite load remaining [9] was 178% (inactive) and 65.8% (inactive). For the same molecule, the viability [9] was 87.4% and 98%, the inhibition [10] was -1% (inactive) and the fluorescence ratio (interference) [11] was 0.9 (inactive). The red/green cell ratio (normalised) ([12]; actives lie on both sides, counts scaled to control wells, 1 = unselective) was 0.49 (inactive), the normalised cell number ([12]; measured here: epithelial PC-3E GFP cell survival) was 0.23 and the normalised cell number ([12]; measured here: mesenchymal TEM4-18 mCherry cell survival) was 0.11. The remaining activity [13] was 121% (inactive), the AC50 [14] was 5.9 nM (active) and the outcome [15] was “inactive”. For the same molecule, the outcome [16] was “inactive”, the outcome [17] was “inactive” and the outcome [18] was “inactive”. For the same molecule, the AC50 [19] was 7.42 nM (active), the outcome [20] was “inactive” and the fold change ([21]; stronger effect = lower value, cell number ratio, induced over uninduced) was 1.16 (inactive) and 1.14 (inactive). The fold change ([21]; measured here: relative caspase fold change +Dox/-Dox) was 0.394 and 2.19, the cell count ([21]; measured here: total cells with miR-34 induction, stronger effect = lower value) was 2700 and 2090 and the cell count ([21]; measured here: total cells without miR-34 induction) was 2330 and 1830. The SSMD [22] was 5.16, the cell count [22] was 6910 and the plate-normalised HSF1 focus index [22] was 1.32 (inactive). The z-score [23] was 0.865 (inactive).
